Results filed as inconclusive are left out. The source made the active and inactive calls. The call rests on the fitted dose curve; in most records, active means well fitted cell-killing curve with a large enough effect; inconclusive means small, poorly fitted or top-dose-only effect, or effect the other way; inactive means no such curve, though single readings can be large or run the other way. *1 amine or outer side, *2 acyl side, *3 side chain or, on linkers, in order; H or OH if unused. Where a SMILES comes first, the peptide text is derived from it. Bridges are numbered along the chain shown (N, C = ends). Roman numbers before positions name the chains, in order. [ ]: non-standard residue; d: D form. Actinocin(9to1) = Cc1c2oc3c(C)ccc(C(=O)[*:1])c3nc-2c(C(=O)[*:2])c(N)c1=O; NMeV = CN[C@H](C(=O)O)C(C)C; Sar = CNCC(=O)O
tested on: CAOV3; test: Confirmatory qHTS for gynecologic anti-cancer compounds from libraries of approved drugs and bioactive compounds; settings: gynecologic cancer cell panel viability, ATPlite luminescence, 48 h; series mostly up to 57.6 µM; activity change, negative = viability loss: at the top concentration; further: nearly all actives have a fitted effect of over 55% in size
How it was run: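 IC50 values derive from an ATPlite ATP-content luminescence assay following 48 h treatment at 37 C. Each compound ran as an 11-concentration, threefold series (57.5 uM to 0.977 nM); HEK 293T served as control line for selectivity index.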
On the % scale 0 is the no-effect control and ±100 the full control effect; potency means the concentration at half of the fitted maximal effect.

Row | Structure (SMILES) | activity change, negative = viability loss | Potency
1 | Nc1ncn([C@@H]2O[C@H](CO)[C@@H](O)[C@H]2O)c(=O)n1 | 1.76% (inactive) | –
2 | CN1CCN(c2cccc(Nc3nc4c(-c5ccc(S(C)(=O)=O)cc5)cccn4n3)c2)CC1 | – | 27.3 µM (active)
3 | COc1cc(N2CCC(N)CC2)ccc1Nc1ncc(Cl)c(-c2c[nH]c3ccccc23)n1 | – | 3.43 µM (active)
4 | Cn1cc(-c2ccc3ncc(Cc4ccc5ncccc5c4)n3n2)cn1 | -0.803% (inactive) | –
5 | Nc1nc(Cl)nc2c1ncn2C1OC(CO)C(O)C1F (centres undefined) | – | 0.544 µM (active)
6 | CN(c1nccc(=O)[nH]1)C1CCN(c2nc3ccccc3n2Cc2ccc(F)cc2)CC1 | 3.5% (inactive) | –
7 | CS(=O)(=O)c1ccc(C(=O)Nc2ccc(Cl)c(-c3ccccn3)c2)c(Cl)c1 | 25.6% (inactive) | –
8 | CCOc1cc2ncc(C#N)c(Nc3ccc(F)c(Cl)c3)c2cc1NC(=O)/C=C/CN(C)C | – | 19.3 µM (active)
9 | C[C@@]1(C(=O)Nc2ccc(F)nc2)CCCN1c1nc(Nc2cc(C3CC3)[nH]n2)c2cccn2n1 | – | 12.2 µM (active)
10 | OCCNC1CCCc2c1[nH]c1ccc(-c3ccccc3)cc21 (centres undefined) | – | 24.3 µM (active)
11 | COc1cccc2c1C(=O)c1c(O)c3c(c(O)c1C2=O)C[C@@](O)(C(=O)CO)C[C@@H]3O[C@H]1C[C@H](N)[C@H](O)[C@H](C)O1 | – | 2.43 µM (active)
12 | C=CC(=O)Nc1cc2c(Nc3ccc(F)c(Cl)c3)ncnc2cc1OCCCN1CCOCC1 | – | 27.3 µM (active)
13 | Cc1c2oc3c(C)ccc(C(=O)N[C@@H]4C(=O)N[C@H](C(C)C)C(=O)N5CCC[C@H]5C(=O)N(C)CC(=O)N(C)[C@@H](C(C)C)C(=O)O[C@@H]4C)c3nc-2c(C(=O)N[C@@H]2C(=O)N[C@H](C(C)C)C(=O)N3CCC[C@H]3C(=O)N(C)CC(=O)N(C)[C@@H](C(C)C)C(=O)O[C@@H]2C)c(N)c1=O (I: T[dV]P[Sar][NMeV] / II: T[dV]P[Sar][NMeV]; ester I:1-I:C, II:1-II:C; linker I:N-II:N via Actinocin(9to1)) | – | 0.344 µM (active)
14 | Cc1cnc(Nc2ccc(CN3CCOCC3)cc2)nc1Nc1cccc(S(=O)(=O)NC(C)(C)C)c1 | – | 3.85 µM (active)
15 | COc1cc(F)c(F)c(Nc2ccc(I)cc2F)c1NS(=O)(=O)C1(CC(O)CO)CC1 (centres undefined) | -6.27% (inactive) | –
16 | OCc1ccc(-c2ccc(-c3ccc(CO)s3)o2)s1 | – | 0.668 µM (active)
17 | CC(C)C[C@H](NC(=O)[C@@H](NC(=O)c1cccc(-c2ccccc2)n1)[C@@H](C)O)B(O)O | – | 0.172 µM (active)

Row | Structure (SMILES) | activity change, negative = viability loss | Potency
18 | CCc1cccc(CC)c1NC(=O)N1Cc2[nH]nc(NC(=O)c3ccc(N4CCN(C)CC4)cc3)c2C1 | – | 2.43 µM (active)
19 | CCN(CC)CCNC(=O)c1c(C)[nH]c(/C=C2\C(=O)Nc3ccc(F)cc32)c1C | – | 15.8 µM (active)
20 | CCC1=CC2CN(C1)Cc1c([nH]c3ccccc13)[C@@](C(=O)OC)(c1cc3c(cc1OC)N(C)[C@H]1[C@@](O)(C(=O)OC)[C@H](OC(C)=O)[C@]4(CC)C=CCN5CC[C@]31[C@@H]54)C2 (some centres undefined) | 1.08% [at 19.5 µM] (inactive) | –
21 | CC(C)Nc1cc(-c2c[nH]c(C(=O)N[C@H](CO)c3cccc(Cl)c3)c2)c(Cl)cn1 | 8.77% (inactive) | –
22 | Nc1ccccc1NC(=O)c1ccc(CNc2nccc(-c3cccnc3)n2)cc1 | – | 2.73 µM (active)
23 | CCn1c(-c2nonc2N)nc2c(C#CC(C)(C)O)ncc(OCC3CCCNC3)c21 (centres undefined) | – | 24.3 µM (active)
24 | O=C(Nc1cccnc1)N1CCC(Cc2cccc(Oc3ccc(C(F)(F)F)cn3)c2)CC1 | -13.2% (inactive) | –
25 | CN1C2CCC1CC(OC(=O)[C@H](CO)c1ccccc1)C2 (some centres undefined) | -6.01% (inactive) | –
26 | CCCCc1nc2cc(/C=C/C(=O)NO)ccc2n1CCN(CC)CC | – | 4.85 µM (active)
27 | Cc1cc(Nc2cc(N3CCN(C)CC3)nc(/C=C/c3ccccc3)n2)n[nH]1 | – | 7.69 µM (active)
28 | O=c1c2ccccc2nc2n1CCc1c-2[nH]c2ccccc12 | -12.1% (inactive) | –
29 | CS(=O)(=O)c1ccc(-c2cnc(N)c(C(=O)Nc3ccccc3)n2)cc1 | -10.9% (inactive) | –
30 | CN(C)C1CCN(C(=O)c2ccc(NC(=O)Nc3nc(N4CCOCC4)nc(N4CCOCC4)n3)cc2)CC1 | – | 0.611 µM (active)
31 | COc1ccccc1N1CCN(CC(O)COc2cccc3ccccc23)CC1 (centres undefined) | -3.71% (inactive) | –
32 | Cc1ccn(-c2ccc(-c3ncco3)cc2)c(=O)c1-c1ccc2nc(N)ncc2c1 | -11.3% (inactive) | –
33 | Cc1cc(C(=O)N2CCN(c3cccc(Cl)c3)CC2)n(-c2ccccc2)n1 | 9.33% (inactive) | –
34 | CCc1c2c(nc3ccc(O)cc13)-c1cc3c(c(=O)n1C2)COC(=O)[C@]3(O)CC | – | 0.0385 µM (active)

— PubChem BioAssay AID1345085 (National Center for Advancing Translational Sciences (NCATS), 2018)
